Assay results as given in PubChem BioAssay (NCI).
About 83,000 compounds went through this panel and 20% of them were active in at least one assay; those are over-represented in the sample as a whole.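 Single-dose data. Exposure time 48 hours. Values below 10 considered active.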 Values without a mark were called inactive. Calls of active or inactive are those of the source.

Legend:
Experiment in all cases: NCI-60 one-dose screen, 48 h (100 = growth as untreated, 0 = no growth, -100 = all killed)
Conditions in all cases: 10 µM
[1] = test system: NCI-H23 lung
[2] = test system: NCI-H226 lung
[3] = test system: NCI-H322M lung
[4] = test system: HOP-62 NSCLC
[5] = test system: NCI-H460 lung
[6] = test system: NCI-H522 lung
[7] = test system: A549/ATCC NSCLC
[8] = test system: 786-0 renal
[9] = test system: COLO 205 colon
[10] = test system: DU-145 prostate
[11] = test system: K-562 leukemia
[12] = test system: MALME-3M melanoma
[13] = test system: MDA-MB-231 breast
[14] = test system: RXF 393 renal
[15] = test system: SF-268 CNS
[16] = test system: SF-295 CNS
[17] = test system: SF-539 CNS
[18] = test system: UACC-257 melanoma
[19] = test system: M14 melanoma
[20] = test system: HCT-15 colon

| Structure (SMILES) | growth [1] | growth [2] | growth [3] | growth [4] | growth [5] | growth [6] | growth [7] | growth [8] | growth [9] | growth [10] | growth [11] | growth [12] | growth [13] | growth [14] | growth [15] | growth [16] | growth [17] | growth [18] | growth [19] | growth [20] |
| --- | --- | --- | --- | --- | --- | --- | --- | --- | --- | --- | --- | --- | --- | --- | --- | --- | --- | --- | --- | --- |
| c1ccc(CO[C@H]2CO[C@H]3[C@@H]2OC[C@H]3OCc2ccccc2)cc1 | 107% | 101% | 101% | 97.7% | 110% | 100% | 111% | 104% | 100% | 119% | 106% | 144% | 112% | 119% | 102% | 95.3% | 110% | 108% | 104% | 99.1% |
| COc1ccc(Nc2ccnc(NCCNc3ccnc4cc(Cl)ccc34)n2)cc1 | 48.8% | 49.7% | 64.7% | 74.6% | 47.4% | 43.9% | 47% | 59.4% | 38.8% | 61.4% | 3.54% (active) | -1.18% (active) | 37.3% | 55.7% | 54.5% | 46.1% | -14.4% (active) |  | -16.6% (active) | 36.8% |
| CCCCCCCCCCCCCCCC(=O)OC1[C@@H](OC(=O)CCCCCCCCCCCCCCC)[C@@H](C(=O)N[C@@H](CCCCN)C(=O)OC)O[C@H]1n1cnc2c(=O)[nH]c(NC(=O)C(C)C)nc21 (some centres undefined) | 97.8% | 102% | 89.6% | 104% | 101% | 84.4% | 99.8% | 98.1% | 101% | 107% | 82.9% | 98.5% | 118% | 105% | 97.1% | 108% | 103% | 90.1% | 93.7% | 96.6% |
| COc1ccc(S(=O)(=O)Nc2c(/C=C\c3cc(OC)c(OC)c(OC)c3)ccc(OC)c2O)cc1 | 33.1% | 12.9% | 40.5% | 49.1% | 6.2% (active) | -47.6% (active) | 15.6% | 9.56% (active) | 3.21% (active) | -16.7% (active) | 12.3% | 61.5% | 5.46% (active) | 33.5% | 13.3% | 3.31% (active) | -28.9% (active) | 32.4% | 2.65% (active) | 7.33% (active) |
| CN1CCC(CNc2cc(C3(C(=O)Nc4cc(C(=O)Nc5ccc(Cl)c(C(F)(F)F)c5)ccc4F)CC3)ncn2)CC1 | 44% | 72.5% | 39.4% | -47.2% (active) | 3.98% (active) | 46.6% | 13.4% | -38.4% (active) | -67.3% (active) | 40.5% | -60.3% (active) | -67.7% (active) | -32.2% (active) | -46.8% (active) | 18.2% | -54.4% (active) | -57.2% (active) |  | -52% (active) | -20.3% (active) |
| Cc1cc(=O)n2nnc3c4ccccc4ccc3n12 | 94% | 59.8% | 96.3% | 70% | 83.9% | 87.9% | 60.2% | 89.8% | 8.79% (active) | 98.8% | 24.7% | 81.2% | 71.4% | 98% | 84% | 104% | 82.3% | 81.1% | 92.4% | 51.4% |
| Cc1nc2ccc(CN(C)c3ccc(C(=O)N[C@@H](CCC(=O)O)C(=O)O)s3)cc2c(=O)[nH]1 | 54.9% | 56.1% | 85.9% | 28.6% | 29.1% | 71.9% | 60% | 18.3% | 58.5% | 52.6% | 30.6% | 60.7% | 89.4% | 31.8% | 26.4% | 22.9% | 6.05% (active) | 46.7% | 21.8% | 74.5% |
| CN(C)N=Nc1nn(C(=O)Nc2ccc(Cc3ccccc3)cc2)c2ccccc12 | 61% | 69.2% | 81.3% | 70.6% | 11.4% | 42.3% | 31.5% | 49.9% | -53.4% (active) | 60.8% | 18.4% | 53.8% | 58.2% | 94.8% | 63.5% | 9.64% (active) | 4.93% (active) | 29.3% | 20.4% | 36.2% |
| CC(C)=CCc1cc(O)cc2c1OC(C=C(C)C)C1=C2C(=O)C2=C(NCCS2(=O)=O)C1=O (centres undefined) | -48.7% (active) | -17.6% (active) | -17.5% (active) | -12.6% (active) | 3.29% (active) | -20.6% (active) | 2.33% (active) | 22.9% | -61.3% (active) | -95.3% (active) | 2.31% (active) | -92.9% (active) | -8.67% (active) | -2.85% (active) | -1.83% (active) | 45.9% | -50.5% (active) |  | -87.2% (active) | 28.4% |
| C#Cc1ccc(-n2c(/C=C/c3cc(OC)cc(OC)c3)nc3ncccc3c2=O)cc1 | 89% | 65.8% | 72.5% | 48.6% | 94.6% | 7.88% (active) | 68.4% | 81% | 117% | 93.2% | 75.3% | 83.2% | 53.5% | 64.8% | 65.3% | 75.7% | 87.8% | 66.3% | 81.2% | 82.8% |
| Cc1ccc(Nc2cc(C)nc(NCCCNc3ccnc4cc(Cl)ccc34)n2)cc1 | 17.6% | 48.5% | -31.8% (active) | -12.4% (active) | -45.4% (active) | -83.5% (active) | -69.3% (active) | -100% (active) | -88.2% (active) | -17.8% (active) | -55% (active) | -80.5% (active) | -92.4% (active) | -92.1% (active) | -85% (active) | -85.6% (active) | -96.9% (active) |  | -86% (active) | -71.7% (active) |
| O=C1/C(=C\c2cn(C(=O)c3ccc(Cl)cc3)c3ccccc23)c2ccccc2N1C(=O)c1ccc(Cl)cc1 | 83.2% | 89.4% | 98.6% | 61.4% | 86% | 6.02% (active) | 63.3% | 93.7% | 105% | 85.1% | 83.9% | 126% | 81.2% | 83.3% | 77.6% | 102% | 67.3% |  | 79.2% |  |
| Cc1cc(N(CCCNc2ccnc3cc(Cl)ccc23)Cc2ccc3c(c2)OCO3)nc(N2CCCCC2)n1 | 6.38% (active) | 38.1% | -5.02% (active) | -45.1% (active) | -30.8% (active) | -43.9% (active) | -32.8% (active) | -91.5% (active) | -78.7% (active) | 11.1% | -45.5% (active) | -81.6% (active) | -47.2% (active) | -74.5% (active) | 3.28% (active) | -67.6% (active) | -87.7% (active) |  | -86% (active) |  |
| COc1cc(/C=N/NC(=O)c2ccccc2Nc2cccc(C(F)(F)F)c2)cc(OC)c1OC | 45.3% | 36.9% | 47% | 133% | -17.6% (active) | 4.06% (active) | 15% | 177% | 54.4% | -22.6% (active) | 12.3% | 11.5% | 28.5% | 4.73% (active) | 20.4% | -14.8% (active) | -0.572% (active) | 49.6% | 177% | 7.05% (active) |
| CN(C)CCNC(=O)c1cccn2c(=O)c3cc4ccccc4cc3nc12 | -3.24% (active) | -16% (active) | 3.8% (active) | -26.8% (active) | -31.7% (active) | -88.5% (active) | -27.1% (active) | -31.3% (active) | -15.2% (active) | -3.1% (active) | 4.58% (active) | -45.2% (active) | 22% | -89.5% (active) | -14.9% (active) | -19.7% (active) | 1.59% (active) |  | -63.7% (active) |  |
| Clc1ccc(Nc2ccnc(NCCCNc3ccnc4cc(Cl)ccc34)n2)cc1 | 45.6% | 93.7% | -16.7% (active) | 19.6% | -28.8% (active) | -76% (active) | -65.1% (active) | -98.9% (active) | -91.1% (active) | 9.74% (active) | -56.9% (active) | -81% (active) | -86% (active) | -89.3% (active) | -75.8% (active) | -81.1% (active) | -96.8% (active) |  | -80% (active) | -60.6% (active) |
